Only some compounds are listed: those with a hit (about 1.6% of all), similar ones and a draw of the others.
KCNQ2 block: inhibitors of rat KCNQ2 potassium channel; O88943; CHO-K1 KCNQ2, FluxOR thallium flux, 20 min; active compounds read low; B-score at 10 µM; 310,000 tested, 1.1% active;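 active means fluorescence ratio B-score at most minus 3 library SDs, with starting brightness B-score within 2 library SDs, cut at about -5.5 in these data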
Target sequence (O88943 whole entry, looked up): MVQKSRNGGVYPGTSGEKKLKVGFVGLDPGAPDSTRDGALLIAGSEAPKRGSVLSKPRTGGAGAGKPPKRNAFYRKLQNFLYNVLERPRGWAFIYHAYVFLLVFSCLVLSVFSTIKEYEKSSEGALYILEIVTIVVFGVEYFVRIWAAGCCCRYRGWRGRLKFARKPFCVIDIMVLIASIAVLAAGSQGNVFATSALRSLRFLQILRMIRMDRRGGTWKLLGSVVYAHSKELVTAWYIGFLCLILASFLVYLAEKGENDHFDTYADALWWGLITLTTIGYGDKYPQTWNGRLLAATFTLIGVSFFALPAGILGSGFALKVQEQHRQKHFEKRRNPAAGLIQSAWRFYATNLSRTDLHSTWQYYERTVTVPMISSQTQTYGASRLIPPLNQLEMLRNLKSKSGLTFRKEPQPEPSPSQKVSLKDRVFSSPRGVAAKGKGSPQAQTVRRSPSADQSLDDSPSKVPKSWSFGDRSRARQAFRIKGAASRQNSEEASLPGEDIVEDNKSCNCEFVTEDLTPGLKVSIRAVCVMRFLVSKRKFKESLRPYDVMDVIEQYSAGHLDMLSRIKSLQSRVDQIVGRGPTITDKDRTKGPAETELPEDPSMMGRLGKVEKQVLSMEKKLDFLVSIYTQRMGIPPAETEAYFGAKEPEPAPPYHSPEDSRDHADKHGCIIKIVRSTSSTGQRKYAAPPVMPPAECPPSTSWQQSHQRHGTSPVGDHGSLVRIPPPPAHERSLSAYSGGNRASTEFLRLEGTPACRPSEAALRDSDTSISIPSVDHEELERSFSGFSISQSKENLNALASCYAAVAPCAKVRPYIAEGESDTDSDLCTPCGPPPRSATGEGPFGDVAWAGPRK
KCNQ2 enhance: KCNQ2 (rat) channel potentiation; O88943; CHO-K1 KCNQ2, FluxOR thallium flux fluorescence; active compounds read high; B-score at 10 µM; 310,000 tested, 0.54% active; AID 2239;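 active means fluorescence ratio B-score at least 3 SD of library B-scores, with initial fluorescence B-score within 3 of them, cut at about 5.3 in these data; same plate scores as AID 2156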;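 further: B-score of peak minus minimum over baseline fluorescence ratio after K+ and Tl+ stimulus; positive B-score means potentiation of KCNQ2 with more thallium influx and brighter signal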
Kir21 conf inh: confirmation of mouse Kir2.1 potassium channel inhibitors; shares compounds with KCNQ2 enhance; Kir2.1-expressing cells, FluxOR thallium flux fluorescence; active compounds read low; Tl flux remaining, % of negative control (active compounds read low), % at 10 µM; 2,300 tested, 41% active; AID 2032;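 active means Primary-screen hit whose thallium flux fell at least 3 control SD below untreated wells in both duplicates, with normal baseline fluorescence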;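 further: 0% = blank wells without stimulus and 100% = stimulated no-compound controls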
HEK293 Tl flux: parental HEK293 activity in Kir2.1 inhibitor counter-screen | shares compounds with KCNQ2 enhance | parental HEK293 cells, FluxOR thallium flux fluorescence; 0% = unstimulated blank wells | FluxOR signal as % of negative control (100 = no effect), % at 10 µM | 2,300 tested, 19% active | AID 2105;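 active means dye signal at least 3 control SD above or below untreated wells in both duplicates, raw fluorescence within 3, either direction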;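 further: percent is based on the flux ratio of peak minus minimum fluorescence over baseline F0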
CHO-K1 ctr: parental CHO-K1 activity in KCNQ2 potentiator counter-screen; shares compounds with KCNQ2 enhance; parental CHO-K1 cells, FluxOR thallium flux fluorescence; zero = vehicle mean+3SD, 100% = vehicle-minus-blank window; activity increase over 3SD of controls, % at 10 µM; 1,200 tested, 43% active; AID 2282;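 active means signal rise of at least 3 SD above the untreated control mean, in both duplicate wells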;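 further: counter screen of KCNQ2 potentiator hits so any rise reflects channel-independent effects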
KCNQ1 pot spec: selectivity of KCNQ2 potentiators: effect on human KCNQ1. 1,200 tested, 28% active. activation over 3SD threshold, % at 10 µM. CHO KCNQ1 stable, FluxOR thallium flux fluorescence; beyond 3SD, as % of vehicle-control signal. shares compounds with KCNQ2 enhance;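 active means fluorescence ratio rise of at least 3 SD of vehicle wells above their mean, in both replicate wells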;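 further: 0% = vehicle mean plus 3 SD and 100% = vehicle minus unstimulated blank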
KCNQ2 pot conf: rat KCNQ2 channel potentiator confirmation; shares compounds with KCNQ2 enhance; 1,200 tested, 68% active; potentiation, less the hit threshold, % at 10 µM; CHO-KCNQ2 cells, FluxOR thallium flux fluorescence;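 active means fluorescence ratio rising 3 SD or more over the vehicle control mean in both replicates, plus primary screen hit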;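 further: peak minus minimum thallium fluorescence divided by baseline after K/Tl stimulus; 0% = vehicle mean plus 3 SD and 100% = vehicle minus unstimulated blank difference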
Kir21 spec: mouse Kir2.1 off-target activity of KCNQ2 potentiators; shares compounds with KCNQ2 enhance; HEK293 Kir2.1, FluxOR thallium flux fluorescence; activity over 3SD threshold, % at 10 µM; 1,200 tested, 2% active;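 active means fluorescence ratio rise of at least 3 SD above the vehicle-control mean, seen in both replicates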;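 further: 0% = vehicle mean plus 3 SD and 100% = vehicle minus no-stimulus blank window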
KCNQ2 W236L MoA: potentiates the retigabine-insensitive rat KCNQ2 W236L mutant channel. 940 tested, 10% active. CHO KCNQ2-W236L, automated patch clamp current. AID 2558. shares compounds with KCNQ2 enhance. current increase over 3SD of negative controls (%), active compounds read high, % at 25 µM;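 active means current increase at least 3 SD of the untreated controls above them in both duplicate recordings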
The depositor's hits bear a star; i = inactive; x = not tested or not shown.

SMILES	KCNQ2 block	KCNQ2 enhance	Kir21 conf inh	HEK293 Tl flux	others
O=C(CCc1ccccc1)NNC(=O)c1ccccc1F	i	x	x	x
CN(C(=O)COn1nnc2ccc(S(=O)(=O)N3CCOCC3)cc21)c1ccccc1	i	0.23	x	x
Cc1ccccc1CNS(=O)(=O)c1ccc2c(c1)OCCO2	i	x	x	x
COCCn1c(-c2ccco2)csc1=Nc1cccnc1	i	x	x	x
Cc1ccc(C)c(N2CCN(S(=O)(=O)c3c(C(=O)N4CCCCC4)c(C)n(C)c3C)CC2)c1	i	x	x	x
COC(=O)C1=C(C)N(c2ccc(OC)c(OC)c2)C(=O)/C1=C\c1ccco1	i	0.96	x	x
O=C(CCNS(=O)(=O)c1ccc(Br)s1)NCc1ccc(F)cc1	i	0.09	x	x
C/C(N)=C(/C#N)C(=O)COC(=O)C1Cc2ccccc2CN1S(C)(=O)=O (configuration not stated)	i	x	x	x
CC(=O)c1cc2c(cc1NC(=O)CN1CCOCC1)OCO2	i	x	x	x
O=S(=O)(NCc1csc(-c2cccs2)n1)c1ccc(Cl)cc1	i	x	42%*	i
CCOC(=O)C1CCN(C(=O)Nc2c(-c3ccccc3)noc2C)CC1	i	1	x	x
CC1Cc2ccccc2N1C(=O)CN1CCN(Cc2ccccc2)CC1 (configuration not stated)	i	1.3	x	x
CC(C)OC(=O)C1C(=O)CC(C)(O)C(C(=O)OC(C)C)C1c1ccc([N+](=O)[O-])cc1 (configuration not stated)	i	0.85	x	x
CCOC(=O)COc1c(C=O)cc(Br)cc1OC	i	x	x	x
CCn1cc(C(=O)NCCc2ccccc2)c(=O)c2cc(S(=O)(=O)N(C)C)ccc21	i	0.02	i	i
COC(=O)c1cn(CCOc2ccccc2)c2ccccc12	i	x	x	x
Cc1ccccc1NC(=O)C(C)c1cccc(C(=O)c2ccccc2)c1 (configuration not stated)	i	5.3	i	i	CHO-K1 ctr=117*;KCNQ1 pot spec=13*;KCNQ2 pot conf=16*;Kir21 spec=-29;KCNQ2 W236L MoA=i
O=C(NC(=S)Nc1cccc(NC(=S)NC(=O)c2ccco2)n1)c1ccco1	i	x	x	x
O=C(NC1CCCC1)C(c1ccccn1)N(C(=O)c1csnn1)C1CC1 (configuration not stated)	i	1.8	x	x
CC(C)c1ccccc1NC(=S)NC1CCCCC1	i	x	x	x
CNC[C@H](CC1CCCCC1)NC[C@H](Cc1ccccc1)NCCC12CC3CC(CC(C3)C1)C2	i	1.3	i	i
O=C(OCc1ccccc1Cl)c1cccnc1Cl	i	x	x	x
COc1cccc(OC)c1C(=O)NNC(=O)c1ccc(F)cc1	i	0.02	x	x
CSc1ccccc1NC(=O)CSc1n[nH]c(N)n1	i	x	x	x
COc1cccc2c1Oc1ncccc1N(C(=O)CCC(=O)NCc1ccccc1)C2	i	x	x	x
SMILES	KCNQ2 block	KCNQ2 enhance	Kir21 conf inh	HEK293 Tl flux	others
Cc1ccc2c(c1)C(c1ccccc1)N(C(=O)c1ccc3c(c1)OCO3)CC(=O)N2 (configuration not stated)	i	x	x	x
COc1cc(CNC2CCCC2)cc(Cl)c1OCc1ccccc1Cl	i	x	31%*	i
CCc1nc2sc3c(c2c(=O)n1NC(=O)CCl)CCCC3	i	5.7*	i	i	CHO-K1 ctr=-1;KCNQ1 pot spec=-8;KCNQ2 pot conf=-3;Kir21 spec=-31;KCNQ2 W236L MoA=i
CCc1ccc(-c2cc(C(=O)N/N=C/c3ccco3)[nH]n2)cc1	i	1.3	x	x
CCOCCOC(=O)C1=C(C)NC2=C(C(=O)CC(c3cccs3)C2)C1c1ccsc1 (configuration not stated)	i	x	x	x
COc1cc(OC)c(C2=NOC(C(=O)N3CCCc4ccccc43)C2)cc1Cl (configuration not stated)	i	0.18	x	x
Cc1ccc2nc(NCc3ccccc3)[nH]c2c1	i	x	22%*	i
O=c1nc(SCc2ccccc2Cl)nc(-c2ccc(Cl)cc2)[nH]1	i	11*	i	148%*	CHO-K1 ctr=13*;KCNQ1 pot spec=-9;KCNQ2 pot conf=6.1*;Kir21 spec=-34;KCNQ2 W236L MoA=i
CCCCC(=O)NCc1ccccc1Cl	i	0.32	x	x
O=C(Nc1ccn(Cc2c(F)c(F)cc(F)c2F)n1)c1ccc(COc2ccc(Cl)cc2Cl)o1	i	x	x	x
CC1CCN(CCCOc2ccc(Br)cc2Cl)CC1	i	x	38%*	i
COc1cccc(CNCCc2c[nH]c3ccccc23)c1OCc1ccc(F)cc1	-8*	-8	i	i
CC1CCCN(CCOCCOc2ccc(Br)cc2Cl)C1 (configuration not stated)	i	x	x	x
CC(C)CC(NC(N)=O)C(=O)OCC(=O)Nc1ccc(SC(F)F)cc1 (configuration not stated)	i	0.07	x	x
CCn1cc(C(=O)NCCN(C)CCc2ccccc2)c(=O)c2cc(S(=O)(=O)N(C)C)ccc21	i	0.95	x	x
CCOC(=O)C(C(=O)OCC)C(C(=O)OCC)N1CCOCC1 (configuration not stated)	i	15*	x	x	CHO-K1 ctr=-7;KCNQ1 pot spec=24*;KCNQ2 pot conf=35*;Kir21 spec=-56;KCNQ2 W236L MoA=i
CCOc1cc(/C=C2\C(=O)ON=C2c2ccccc2)cc(Br)c1O	i	2	i	46%*
O=C(/C=C/c1ccccc1)c1cc(Br)ccc(=O)c1O	i	0.7	x	x
CN(C)c1ccc(C(=O)c2ccccc2C(=O)O)c(O)c1	i	0.86	x	x
O=C(CSCc1ccccc1)NCCc1ccc(F)cc1	i	0.15	x	x
O=S(=O)(NCc1csc(-c2cccnc2)n1)c1ccc(Br)cc1	i	0.45	72%*	i
CC(=O)Nc1ccc(Nc2c3c4c(cccc4n(C)c2=O)C(=O)c2ccccc2-3)cc1	i	0.47	x	x
CCOC(=O)C1CCN(Cc2c(O)ccc3ccccc23)CC1	i	0.29	70%*	i
CCC1(c2ccc(Cl)cc2)NC(=S)N(c2ccc(C)c(C)c2)N1 (configuration not stated)	i	29*	i	537%*	CHO-K1 ctr=21*;KCNQ1 pot spec=-10;KCNQ2 pot conf=68*;Kir21 spec=-3
O=[N+]([O-])c1c(NCCCO)cc(SCc2ccco2)c2nonc12	i	x	x	x
SMILES	KCNQ2 block	KCNQ2 enhance	Kir21 conf inh	HEK293 Tl flux	others
Cc1cc2cc(C(c3nnnn3CC3CCCO3)N3CCCc4ccccc43)c(=O)[nH]c2cc1C (configuration not stated)	i	0.15	x	x
Cc1ccc(CN2CCCN(Cc3cc(C)ccc3C)S2(=O)=O)cc1	i	7.3*	i	i	CHO-K1 ctr=-26;KCNQ1 pot spec=-20;KCNQ2 pot conf=-22;Kir21 spec=-27
CC(C)c1cc(Br)ccc1OCCCN1C(=O)NC(C)(C)C1=O	i	x	i	i
COc1ccccc1CC(=O)N1CCCc2cc(C)ccc21	i	x	i	i
O=P(Cc1ccccc1)(c1ccccc1)c1ccccc1	i	x	x	x
O=C(C1CC2C=CC1C2)N1CCN(c2ccccc2)CC1 (configuration not stated)	i	x	x	x

From PubChem
